Experimental data as given in the supplement of paper PMC10849652.
The full data set covers some 7,900 targets. This sample favours those with a hit. About 0.6% of all pairs of compound and target were hits. A number with no mark means an inactive call.

How the values were obtained:
Experiment in all cases: log2 fold change, soluble protein after heating vs DMSO (PISA); higher = thermal stabilisation; K562 cells, 10 uM, 30 min; active = over 0.2 and 3.5 SD of the protein, either way, in both replicates (recomputed)
[1] = compound: CC1=C(C=C(C=C1)NC(=O)C2=CC(=CC=C2)C(C)(C)C#N)NC3=CC4=C(C=C3)N=CN(C4=O)C
In short: (§1)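 Values are thermal stability changes relative to control samples and are taken from duplicates. They are stated as log2 fold changes. Before quantification by TMTpro 16plex LC-MS/MS with equalised channel sums, K562 cells at 2×10^6 cells/mL were treated with 10 μM compound for 30 min, heated in aliquots for 3 min across 48°C-58°C, pooled, extracted in PBS with 0.5% NP-40 at 4°C, and centrifuged at 21,000xg for 90 min to give the soluble supernatant.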

[2] = compound: CC1=C(C=C(C=C1)NC(=O)C2=CC(=CC=C2)N(C)C)NC(=O)C3=CC=C(C=C3)O
In short: as §1

[3] = compound: CC1=CC=C(C=C1)SC2=C3C=C(SC3=CN=C2)C(=O)N
In short: as §1

[4] = compound: CC1=NC(=CC=C1)C2=C(N=C(N2)C(C)(C)C)C3=CC4=NC=CN=C4C=C3
In short: as §1

Nexturastat A = compound: CCCCN(Cc1ccc(C(=O)NO)cc1)C(=O)Nc1ccccc1 [Nexturastat A]
In short: as §1

vemurafenib = compound: CCCS(=O)(=O)Nc1ccc(F)c(C(=O)c2c[nH]c3ncc(-c4ccc(Cl)cc4)cc23)c1F [vemurafenib]
In short: as §1

[5] = compound: CCCS(=O)(=O)Nc1ccc(F)c(C(=O)c2c[nH]c3ncc(Cl)cc23)c1F
In short: as §1

[6] = compound: CCCc1cc(C)[nH]c(=O)c1CNC(=O)c1cc(-c2ccnc(N3CCN(C)CC3)c2)cc2c1cnn2C(C)C
In short: as §1

givinostat = compound: CCN(CC)Cc1ccc2cc(COC(=O)Nc3ccc(C(=O)NO)cc3)ccc2c1 [givinostat]
In short: as §1

barasertib = compound: CCN(CCCOc1ccc2c(Nc3cc(CC(=O)Nc4cccc(F)c4)[nH]n3)ncnc2c1)CCOP(=O)(O)O [barasertib]
In short: as §1

[7] = compound: CC[C@@H]1C(=O)N(C)c2cnc(Nc3ccc(C(=O)NC4CCN(C)CC4)cc3OC)nc2N1C1CCCC1
In short: as §1

volasertib = compound: CC[C@@H]1C(=O)N(C)c2cnc(Nc3ccc(C(=O)N[C@H]4CC[C@H](N5CCN(CC6CC6)CC5)CC4)cc3OC)nc2N1C(C)C [volasertib]
In short: as §1

[8] = compound: CC[C@H](C)N1C=C(C2=C(C=C(C=C21)C3=CN=C(C=C3)N4CCNCC4)C(=O)NCC5=C(C=C(NC5=O)C)C)C
In short: as §1

epoxomicin = compound: CC[C@H](C)[C@@H](C(=O)N[C@@H]([C@@H](C)O)C(=O)N[C@@H](CC(C)C)C(=O)[C@]1(CO1)C)NC(=O)[C@H]([C@@H](C)CC)N(C)C(=O)C [epoxomicin]
In short: as §1

[9] = compound: CCn1c(C(=O)N(C2CC2)C2CC2)cc2c3c(ncn3C)c(Nc3cc(C)n(C)n3)nc21
In short: as §1

[10] = compound: CCn1cc(-c2ccnc3[nH]c(-c4cccc(CN(C)C)c4)cc23)c(-c2ccc(NC(=O)N(C)C)cc2)n1
In short: as §1

[11] = compound: CN(C)CC(=O)Nc1ccc2[nH]c(=O)c3ccccc3c2c1
In short: as §1

rosiglitazone = compound: CN(CCOC1=CC=C(C=C1)C[C@H]2C(=O)NC(=O)S2)C3=CC=CC=N3 (racemic) [rosiglitazone]
In short: as §1

[12] = compound: CN1C2=C(C3=C1C(=O)N(N=C3)CC4=CC(=CC=C4)N)SC(=C2)S(=O)C
In short: as §1

[13] = compound: CN1CCC(CNc2ccc3ncc(-c4cccc(OC(F)(F)F)c4)n3n2)CC1
In short: as §1

Sequence of UniProt Q00587 (Q00587 whole entry, looked up): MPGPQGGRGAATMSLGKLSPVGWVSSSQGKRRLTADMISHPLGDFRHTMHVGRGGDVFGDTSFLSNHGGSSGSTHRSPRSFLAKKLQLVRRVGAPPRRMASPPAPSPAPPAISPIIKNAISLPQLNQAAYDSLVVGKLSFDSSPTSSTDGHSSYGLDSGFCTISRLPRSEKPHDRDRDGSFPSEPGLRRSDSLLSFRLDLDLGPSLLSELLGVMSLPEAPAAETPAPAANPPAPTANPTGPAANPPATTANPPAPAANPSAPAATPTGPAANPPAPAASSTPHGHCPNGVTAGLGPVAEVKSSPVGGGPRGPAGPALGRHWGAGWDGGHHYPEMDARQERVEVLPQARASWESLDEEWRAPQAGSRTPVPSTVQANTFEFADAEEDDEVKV
Sequence of UniProt O75794 (O75794 whole entry, looked up): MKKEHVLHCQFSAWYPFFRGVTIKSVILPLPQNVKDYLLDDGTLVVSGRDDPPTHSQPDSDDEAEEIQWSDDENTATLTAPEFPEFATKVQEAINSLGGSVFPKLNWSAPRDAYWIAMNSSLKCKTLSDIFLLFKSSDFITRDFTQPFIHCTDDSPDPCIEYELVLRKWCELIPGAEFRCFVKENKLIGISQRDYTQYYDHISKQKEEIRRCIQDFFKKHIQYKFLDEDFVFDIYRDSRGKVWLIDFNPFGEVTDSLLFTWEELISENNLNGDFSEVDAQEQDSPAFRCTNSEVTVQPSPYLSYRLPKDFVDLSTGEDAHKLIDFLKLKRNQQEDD
Sequence of UniProt P35790 (P35790 whole entry, looked up): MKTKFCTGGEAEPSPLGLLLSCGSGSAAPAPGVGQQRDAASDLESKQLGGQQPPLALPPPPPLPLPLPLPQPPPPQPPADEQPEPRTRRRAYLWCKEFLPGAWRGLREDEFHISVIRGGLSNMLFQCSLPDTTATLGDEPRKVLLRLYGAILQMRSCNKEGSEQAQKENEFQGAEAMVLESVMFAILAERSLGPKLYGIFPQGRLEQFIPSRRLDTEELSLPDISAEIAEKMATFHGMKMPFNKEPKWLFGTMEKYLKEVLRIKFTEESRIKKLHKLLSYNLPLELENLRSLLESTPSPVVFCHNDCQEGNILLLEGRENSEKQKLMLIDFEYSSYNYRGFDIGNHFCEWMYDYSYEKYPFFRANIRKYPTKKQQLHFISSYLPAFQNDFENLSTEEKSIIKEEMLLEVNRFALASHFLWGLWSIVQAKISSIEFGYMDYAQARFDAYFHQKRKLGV
Sequence of UniProt P61024 (P61024 whole entry, looked up): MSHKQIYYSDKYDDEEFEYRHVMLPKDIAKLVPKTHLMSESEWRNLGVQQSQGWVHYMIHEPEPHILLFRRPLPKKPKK
Sequence of UniProt P83916 (P83916 whole entry, looked up): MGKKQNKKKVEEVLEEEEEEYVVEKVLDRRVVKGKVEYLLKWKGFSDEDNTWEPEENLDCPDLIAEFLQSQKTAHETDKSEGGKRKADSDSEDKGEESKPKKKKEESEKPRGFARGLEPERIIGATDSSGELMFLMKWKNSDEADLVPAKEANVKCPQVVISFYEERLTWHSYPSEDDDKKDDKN
Sequence of UniProt Q13555 (Q13555 whole entry, looked up): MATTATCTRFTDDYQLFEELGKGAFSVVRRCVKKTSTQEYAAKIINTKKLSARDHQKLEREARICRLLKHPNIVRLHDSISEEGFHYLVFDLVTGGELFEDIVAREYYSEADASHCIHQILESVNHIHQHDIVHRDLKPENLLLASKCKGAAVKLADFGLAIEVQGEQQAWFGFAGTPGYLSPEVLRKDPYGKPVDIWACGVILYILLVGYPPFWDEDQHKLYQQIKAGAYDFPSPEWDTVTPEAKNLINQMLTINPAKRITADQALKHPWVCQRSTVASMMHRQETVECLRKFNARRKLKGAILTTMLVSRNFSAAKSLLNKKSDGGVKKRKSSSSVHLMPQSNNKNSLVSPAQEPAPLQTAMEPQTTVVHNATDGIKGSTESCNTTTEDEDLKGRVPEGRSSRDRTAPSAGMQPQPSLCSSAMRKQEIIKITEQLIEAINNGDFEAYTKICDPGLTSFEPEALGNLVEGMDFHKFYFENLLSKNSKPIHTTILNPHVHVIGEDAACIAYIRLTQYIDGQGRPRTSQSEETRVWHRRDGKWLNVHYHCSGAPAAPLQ
Sequence of UniProt Q96KP4 (Q96KP4 whole entry, looked up): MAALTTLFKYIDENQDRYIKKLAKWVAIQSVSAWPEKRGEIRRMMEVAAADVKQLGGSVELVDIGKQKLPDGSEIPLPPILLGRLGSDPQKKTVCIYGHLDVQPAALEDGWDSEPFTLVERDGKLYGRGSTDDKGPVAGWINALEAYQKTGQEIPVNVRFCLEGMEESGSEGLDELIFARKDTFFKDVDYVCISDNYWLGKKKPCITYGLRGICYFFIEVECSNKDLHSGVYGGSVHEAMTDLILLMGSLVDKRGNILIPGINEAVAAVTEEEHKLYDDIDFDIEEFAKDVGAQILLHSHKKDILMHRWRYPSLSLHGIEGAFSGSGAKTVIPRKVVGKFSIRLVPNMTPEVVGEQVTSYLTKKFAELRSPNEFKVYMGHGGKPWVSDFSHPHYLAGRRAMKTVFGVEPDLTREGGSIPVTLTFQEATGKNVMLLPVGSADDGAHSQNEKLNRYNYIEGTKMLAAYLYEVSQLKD
Sequence of UniProt Q00534 (Q00534 whole entry, looked up): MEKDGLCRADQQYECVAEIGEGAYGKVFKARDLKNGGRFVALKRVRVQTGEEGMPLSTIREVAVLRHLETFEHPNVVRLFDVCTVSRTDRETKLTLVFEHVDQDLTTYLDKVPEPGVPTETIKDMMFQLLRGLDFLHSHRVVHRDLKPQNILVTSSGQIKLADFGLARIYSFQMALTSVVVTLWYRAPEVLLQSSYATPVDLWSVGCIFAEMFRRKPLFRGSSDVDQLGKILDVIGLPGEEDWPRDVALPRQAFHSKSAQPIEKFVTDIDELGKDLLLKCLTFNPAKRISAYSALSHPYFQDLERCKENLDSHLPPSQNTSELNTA
Sequence of UniProt P10606 (P10606 whole entry, looked up): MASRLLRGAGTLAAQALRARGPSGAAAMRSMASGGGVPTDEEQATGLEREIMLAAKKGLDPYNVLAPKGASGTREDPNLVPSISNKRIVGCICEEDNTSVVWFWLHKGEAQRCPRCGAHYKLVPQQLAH
Sequence of UniProt P41240 (P41240 whole entry, looked up): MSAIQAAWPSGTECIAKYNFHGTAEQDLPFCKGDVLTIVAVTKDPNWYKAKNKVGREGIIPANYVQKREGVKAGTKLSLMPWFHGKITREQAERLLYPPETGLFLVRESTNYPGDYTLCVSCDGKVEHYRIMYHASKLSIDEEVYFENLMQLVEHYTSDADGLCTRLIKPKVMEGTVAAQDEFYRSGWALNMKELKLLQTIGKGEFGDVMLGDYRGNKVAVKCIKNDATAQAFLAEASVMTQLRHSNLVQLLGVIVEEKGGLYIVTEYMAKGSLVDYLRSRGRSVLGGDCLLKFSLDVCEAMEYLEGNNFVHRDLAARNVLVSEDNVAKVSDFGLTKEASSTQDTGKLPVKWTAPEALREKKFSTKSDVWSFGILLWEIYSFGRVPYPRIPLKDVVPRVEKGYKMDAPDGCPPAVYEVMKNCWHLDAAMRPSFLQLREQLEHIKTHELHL
Sequence of UniProt Q8WUX2 (Q8WUX2 whole entry, looked up): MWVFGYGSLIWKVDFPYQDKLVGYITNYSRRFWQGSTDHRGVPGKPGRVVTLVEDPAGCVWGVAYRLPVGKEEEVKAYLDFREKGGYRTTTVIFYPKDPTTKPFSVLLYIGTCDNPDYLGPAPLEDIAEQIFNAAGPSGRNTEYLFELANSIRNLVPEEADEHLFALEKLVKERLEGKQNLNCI
Sequence of UniProt Q13057 (Q13057 whole entry, looked up): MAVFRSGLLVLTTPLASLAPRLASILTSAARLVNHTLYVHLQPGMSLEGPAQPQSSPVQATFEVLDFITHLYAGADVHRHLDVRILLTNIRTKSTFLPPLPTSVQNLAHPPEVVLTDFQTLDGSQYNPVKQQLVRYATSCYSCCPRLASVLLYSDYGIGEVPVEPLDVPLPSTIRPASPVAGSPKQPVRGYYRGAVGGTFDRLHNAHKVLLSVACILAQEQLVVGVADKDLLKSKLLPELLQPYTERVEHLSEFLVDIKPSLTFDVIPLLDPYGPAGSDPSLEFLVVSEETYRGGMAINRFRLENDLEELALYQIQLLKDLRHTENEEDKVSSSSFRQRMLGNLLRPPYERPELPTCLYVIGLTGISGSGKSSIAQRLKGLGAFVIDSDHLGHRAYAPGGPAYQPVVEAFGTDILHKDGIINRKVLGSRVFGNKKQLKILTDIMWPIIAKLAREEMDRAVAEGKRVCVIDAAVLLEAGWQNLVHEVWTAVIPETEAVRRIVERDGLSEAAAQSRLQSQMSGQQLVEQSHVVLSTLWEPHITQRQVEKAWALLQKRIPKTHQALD
Sequence of UniProt Q16740 (Q16740 whole entry, looked up): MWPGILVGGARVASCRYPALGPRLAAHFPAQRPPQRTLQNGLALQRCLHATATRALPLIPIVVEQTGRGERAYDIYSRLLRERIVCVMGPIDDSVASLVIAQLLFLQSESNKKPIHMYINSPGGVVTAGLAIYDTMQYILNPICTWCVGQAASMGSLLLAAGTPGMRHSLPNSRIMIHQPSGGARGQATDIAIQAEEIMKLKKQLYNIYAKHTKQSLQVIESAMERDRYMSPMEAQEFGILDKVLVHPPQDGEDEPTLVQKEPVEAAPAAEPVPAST

| Target | log2 fold change [1] | log2 fold change [2] | log2 fold change [3] | log2 fold change [4] | log2 fold change (Nexturastat A) | log2 fold change (vemurafenib) | log2 fold change [5] | log2 fold change [6] | log2 fold change (givinostat) | log2 fold change (barasertib) | log2 fold change [7] | log2 fold change (volasertib) | log2 fold change [8] | log2 fold change (epoxomicin) | log2 fold change [9] | log2 fold change [10] | log2 fold change [11] | log2 fold change (rosiglitazone) | log2 fold change [12] | log2 fold change [13] |
| --- | --- | --- | --- | --- | --- | --- | --- | --- | --- | --- | --- | --- | --- | --- | --- | --- | --- | --- | --- | --- |
| CSK (UniProt P41240) | 0.325 (active) | -0.091 | -0.01 | 0.019 | -0.046 | 0.072 | 0.054 | 0.034 | 0.035 | 0.004 | -0.132 | -0.306 (active) | 0.05 | 0.014 | -0.013 | -0.075 | 0.024 | 0.032 | -0.011 | -0.147 |
| CKS1B (UniProt P61024) | -0.043 | -0.094 | -0.121 | 0.036 | -0.005 | 0.056 | -0.17 | -0.38 | -0.034 | 0.029 | -0.028 | 0.068 | 0.094 | 0.014 | 0.025 | 0.041 | -0.024 | -0.002 | 0.022 | -0.006 |
| CHAC2 (UniProt Q8WUX2) | -0.001 | 0.025 | 0.037 | 0.015 | -0.026 | 0.04 | 0.031 | -0.08 | 0.007 | 0.079 | -0.343 (active) | -0.227 | 0.035 | -0.025 | 0.039 | -0.03 | 0.002 | 0.028 | -0.04 | 0.041 |
| COASY isoform 2 (UniProt Q13057) | -0.002 | -0.058 | 0.057 | 0.029 | 0.021 | 0.054 | 0.209 | -0.007 | -0.04 | 0.029 | -0.068 | -0.266 (active) | 0.027 | -0.013 | 0.061 | -0.052 | 0.038 | 0.017 | -0.08 | -0.132 |
| CDC42EP1 (UniProt Q00587) | -0.005 | 0.034 | -0.002 | 0.073 | 0.022 | 0.011 | -0.022 | 0.075 | 0.15 | -0.004 | -0.005 | 0.058 | 0.057 | 0.032 | -0.096 | -0.051 | -0.016 | 0.093 | 0.039 | -0.554 (active) |
| CNDP2 (UniProt Q96KP4) | 0.021 | -0.013 | 0.04 | 0.043 | -0.131 | 0.016 | 0.003 | -0.052 | -0.087 | -0.004 | -0.037 | 0.014 | -0.003 | -0.012 | 0.014 | -0.1 | -0.002 | 0.016 | -0.103 | -0.149 |
| CAMK2G isoform 6 (UniProt Q13555) | 0.048 | -0.055 | 0.131 | -0.011 | 0.094 | -0.026 | 0.11 | 0.15 | 0.025 | 0.065 | 0.095 | -0.15 | 0.072 | -0.028 | -0.063 | 0.042 | 0.035 | -0.008 | 0.064 | -0.319 |
| CDK6 (UniProt Q00534) | -0.037 | 0.01 | 0.044 | 0 | 0.032 | 0.002 | -0.024 | -0.027 | -0.019 | -0.018 | -0.027 | -0.03 | 0.007 | 0.088 | 0.043 | 0.014 | 0.007 | 0.011 | 0.062 | -0.1 |
| CBX1 (UniProt P83916) | 0.049 | -0.005 | 0.04 | 0.318 (active) | -0.026 | 0.07 | 0.057 | -0.011 | -0.042 | -0.009 | 0.001 | -0.119 | 0.103 | -0.022 | -0.007 | -0.037 | -0.013 | 0.009 | 0.028 | -0.014 |
| COX5B (UniProt P10606) | -0.038 | -0.096 | 0.037 | -0.008 | -0.043 | 0.037 | -0.044 | 0.013 | 0.065 | 0.034 | 0.06 | -0.02 | -0.047 | 0.192 | -0.051 | -0.043 | -0.013 | -0.01 | -0.037 | 0.541 (active) |
| CHKA (UniProt P35790) | -0.011 | -0.048 | -0.125 | 0.033 | 0.036 | -0.017 | 0.019 | -0.164 | 0.334 (active) | 0.05 | 0.22 | 0.161 | -0.077 | 0.127 | -0.001 | 0.203 | 0.043 | 0.044 | -0.082 | 0.187 |
| CLPP (UniProt Q16740) | -0.002 | -0.004 | -0.003 | 0.007 | 0.041 | 0.015 | 0.008 | 0.023 | 0.003 | 0.001 | -0.03 | 0.035 | -0.045 | -0.056 | -0.023 | -0.015 | 0.017 | -0.035 | 0 | 0.081 |
| CDK11B (UniProt P21127) | -0.079 | 0.214 | -0.109 | 0.071 | 0.038 | 0.029 | -0.064 | -0.063 | 0.114 | 0.028 | 0.087 | 0.047 | 0.028 | -0.072 | -0.07 | -0.01 | -0.107 | 0.004 | 0.005 | 0.094 |
| CHAMP1 (UniProt Q96JM3) | -0.003 | -0.018 | 0.005 | -0.012 | 0.011 | -0.01 | -0.011 | -0.003 | 0.032 | 0.027 | -0.035 | -0.357 (active) | 0.181 | 0.016 | -0.038 | -0.095 | 0.014 | 0.063 | 0.038 | -0.302 |
| CDC123 (UniProt O75794) | -0.033 | 0.006 | 0.043 | 0.048 | 0.013 | 0.011 | 0.02 | 0.038 | -0.01 | 0.028 | 0.06 | -0.002 | 0.07 | 0.137 | -0.012 | -0.021 | 0.015 | 0.034 | -0.009 | -0.1 |
